# Assays:
# [1] = target: T1, Inhibitor of nuclear factor kappa-B kinase subunit epsilon (Homo sapiens) (UniProt Q14164); details: at 1 µM;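 further: reported values are averaged percent inhibition figures against human IKKε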
# T1 sequence (whole entry): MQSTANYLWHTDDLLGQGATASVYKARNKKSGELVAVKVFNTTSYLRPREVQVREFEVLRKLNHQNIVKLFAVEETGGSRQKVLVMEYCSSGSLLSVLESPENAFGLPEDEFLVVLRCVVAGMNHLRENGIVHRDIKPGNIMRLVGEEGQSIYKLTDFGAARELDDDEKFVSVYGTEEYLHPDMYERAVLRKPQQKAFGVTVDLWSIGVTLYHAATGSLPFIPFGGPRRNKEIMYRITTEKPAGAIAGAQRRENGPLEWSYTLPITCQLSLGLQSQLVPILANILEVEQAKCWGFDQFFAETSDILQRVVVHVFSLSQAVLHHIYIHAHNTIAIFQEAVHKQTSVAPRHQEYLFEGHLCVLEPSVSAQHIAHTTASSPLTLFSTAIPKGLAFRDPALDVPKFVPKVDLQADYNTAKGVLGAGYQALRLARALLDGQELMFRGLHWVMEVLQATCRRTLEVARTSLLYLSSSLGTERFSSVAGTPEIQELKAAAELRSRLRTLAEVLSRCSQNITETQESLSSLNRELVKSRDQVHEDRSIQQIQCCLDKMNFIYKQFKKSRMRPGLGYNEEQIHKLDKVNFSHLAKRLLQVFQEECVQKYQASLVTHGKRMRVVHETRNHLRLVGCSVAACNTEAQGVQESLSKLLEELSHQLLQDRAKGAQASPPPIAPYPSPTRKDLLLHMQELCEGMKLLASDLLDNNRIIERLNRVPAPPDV
# [2] = target: T2, Serine/threonine-protein kinase Nek1 (Homo sapiens) (UniProt Q96PY6); details: at 0.1 µM
# T2 sequence (whole entry): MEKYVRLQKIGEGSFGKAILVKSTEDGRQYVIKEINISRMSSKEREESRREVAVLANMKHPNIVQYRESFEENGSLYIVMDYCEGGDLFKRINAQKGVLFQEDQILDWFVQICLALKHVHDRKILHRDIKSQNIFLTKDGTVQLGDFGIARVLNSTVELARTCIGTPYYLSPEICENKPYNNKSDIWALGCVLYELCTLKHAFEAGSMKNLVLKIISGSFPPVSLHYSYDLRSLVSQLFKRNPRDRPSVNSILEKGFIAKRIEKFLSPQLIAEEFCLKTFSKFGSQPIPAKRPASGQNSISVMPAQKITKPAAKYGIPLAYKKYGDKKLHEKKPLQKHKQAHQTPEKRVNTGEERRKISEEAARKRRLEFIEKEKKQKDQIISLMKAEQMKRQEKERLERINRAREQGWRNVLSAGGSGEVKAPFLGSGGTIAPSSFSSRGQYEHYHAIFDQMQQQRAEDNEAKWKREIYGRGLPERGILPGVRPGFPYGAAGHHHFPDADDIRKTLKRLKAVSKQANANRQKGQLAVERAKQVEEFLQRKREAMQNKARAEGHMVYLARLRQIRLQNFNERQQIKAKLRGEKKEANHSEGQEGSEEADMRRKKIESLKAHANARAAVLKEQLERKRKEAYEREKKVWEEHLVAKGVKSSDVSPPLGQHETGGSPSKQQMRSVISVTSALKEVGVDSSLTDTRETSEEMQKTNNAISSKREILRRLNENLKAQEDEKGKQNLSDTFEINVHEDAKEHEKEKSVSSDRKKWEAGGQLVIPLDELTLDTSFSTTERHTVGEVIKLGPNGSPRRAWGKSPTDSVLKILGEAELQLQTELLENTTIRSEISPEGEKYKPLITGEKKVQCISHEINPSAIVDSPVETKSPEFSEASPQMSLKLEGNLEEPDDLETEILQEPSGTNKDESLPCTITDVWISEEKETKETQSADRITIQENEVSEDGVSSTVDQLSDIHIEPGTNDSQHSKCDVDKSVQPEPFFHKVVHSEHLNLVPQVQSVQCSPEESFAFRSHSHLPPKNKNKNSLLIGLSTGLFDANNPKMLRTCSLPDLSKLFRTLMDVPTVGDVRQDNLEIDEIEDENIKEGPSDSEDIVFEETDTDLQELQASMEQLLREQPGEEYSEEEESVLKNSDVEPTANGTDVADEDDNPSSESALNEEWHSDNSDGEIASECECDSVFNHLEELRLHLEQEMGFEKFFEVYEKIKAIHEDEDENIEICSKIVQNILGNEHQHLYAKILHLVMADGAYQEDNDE
# [3] = target: T2, Serine/threonine-protein kinase Nek1 (Homo sapiens); details: at 1 µM
# [4] = target: T3, Serine/threonine-protein kinase Nek2 (Homo sapiens) (UniProt P51955); details: at 0.1 µM
# T3 sequence (whole entry): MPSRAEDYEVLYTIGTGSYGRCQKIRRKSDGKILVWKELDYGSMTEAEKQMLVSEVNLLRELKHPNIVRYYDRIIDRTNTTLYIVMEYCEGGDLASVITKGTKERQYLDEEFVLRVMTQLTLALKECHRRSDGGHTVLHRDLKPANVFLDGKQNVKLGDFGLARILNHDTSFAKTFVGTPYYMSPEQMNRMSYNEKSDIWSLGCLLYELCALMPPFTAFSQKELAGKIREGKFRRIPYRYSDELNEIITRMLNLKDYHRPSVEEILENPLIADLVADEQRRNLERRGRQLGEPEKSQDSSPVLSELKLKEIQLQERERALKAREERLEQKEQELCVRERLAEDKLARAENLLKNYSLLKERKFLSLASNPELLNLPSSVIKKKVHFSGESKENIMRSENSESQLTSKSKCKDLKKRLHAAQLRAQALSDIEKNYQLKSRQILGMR
# [5] = target: T3, Serine/threonine-protein kinase Nek2 (Homo sapiens); details: at 1 µM
# [6] = target: Serine/threonine-protein kinase Nek6 (Homo sapiens) (UniProt Q9HC98); details: at 0.1 µM
# Serine/threonine-protein kinase Nek6 (Homo sapiens), sequence (Q9HC98 whole entry): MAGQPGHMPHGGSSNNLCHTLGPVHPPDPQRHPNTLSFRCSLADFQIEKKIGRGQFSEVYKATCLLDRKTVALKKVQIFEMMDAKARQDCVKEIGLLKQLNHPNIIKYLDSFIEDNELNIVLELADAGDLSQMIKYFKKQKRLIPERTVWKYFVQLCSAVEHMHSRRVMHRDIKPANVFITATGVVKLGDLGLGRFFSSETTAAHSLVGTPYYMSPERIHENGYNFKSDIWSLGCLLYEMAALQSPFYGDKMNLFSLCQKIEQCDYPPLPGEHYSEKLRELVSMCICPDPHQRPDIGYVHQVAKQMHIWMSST
# [7] = target: Serine/threonine-protein kinase Nek6 (Homo sapiens) (UniProt Q9HC98); details: at 1 µM
# [8] = target: Serine/threonine-protein kinase Nek7 (Homo sapiens) (UniProt Q8TDX7); details: at 0.1 µM
# Serine/threonine-protein kinase Nek7 (Homo sapiens), sequence (Q8TDX7 whole entry, looked up): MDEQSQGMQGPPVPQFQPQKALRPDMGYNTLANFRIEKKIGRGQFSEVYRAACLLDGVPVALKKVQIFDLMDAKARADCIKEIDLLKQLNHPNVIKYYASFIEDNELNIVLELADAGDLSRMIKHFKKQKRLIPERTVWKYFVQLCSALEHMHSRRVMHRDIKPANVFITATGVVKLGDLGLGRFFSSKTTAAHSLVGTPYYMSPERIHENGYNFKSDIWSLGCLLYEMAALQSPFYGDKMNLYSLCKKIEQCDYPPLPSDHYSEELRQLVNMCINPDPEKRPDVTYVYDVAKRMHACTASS
# [9] = target: Serine/threonine-protein kinase Nek7 (Homo sapiens) (UniProt Q8TDX7); details: at 1 µM
# [10] = target: T4, Serine/threonine-protein kinase Nek9 (Homo sapiens) (UniProt Q8TD19); details: at 0.1 µM
# T4 sequence (whole entry): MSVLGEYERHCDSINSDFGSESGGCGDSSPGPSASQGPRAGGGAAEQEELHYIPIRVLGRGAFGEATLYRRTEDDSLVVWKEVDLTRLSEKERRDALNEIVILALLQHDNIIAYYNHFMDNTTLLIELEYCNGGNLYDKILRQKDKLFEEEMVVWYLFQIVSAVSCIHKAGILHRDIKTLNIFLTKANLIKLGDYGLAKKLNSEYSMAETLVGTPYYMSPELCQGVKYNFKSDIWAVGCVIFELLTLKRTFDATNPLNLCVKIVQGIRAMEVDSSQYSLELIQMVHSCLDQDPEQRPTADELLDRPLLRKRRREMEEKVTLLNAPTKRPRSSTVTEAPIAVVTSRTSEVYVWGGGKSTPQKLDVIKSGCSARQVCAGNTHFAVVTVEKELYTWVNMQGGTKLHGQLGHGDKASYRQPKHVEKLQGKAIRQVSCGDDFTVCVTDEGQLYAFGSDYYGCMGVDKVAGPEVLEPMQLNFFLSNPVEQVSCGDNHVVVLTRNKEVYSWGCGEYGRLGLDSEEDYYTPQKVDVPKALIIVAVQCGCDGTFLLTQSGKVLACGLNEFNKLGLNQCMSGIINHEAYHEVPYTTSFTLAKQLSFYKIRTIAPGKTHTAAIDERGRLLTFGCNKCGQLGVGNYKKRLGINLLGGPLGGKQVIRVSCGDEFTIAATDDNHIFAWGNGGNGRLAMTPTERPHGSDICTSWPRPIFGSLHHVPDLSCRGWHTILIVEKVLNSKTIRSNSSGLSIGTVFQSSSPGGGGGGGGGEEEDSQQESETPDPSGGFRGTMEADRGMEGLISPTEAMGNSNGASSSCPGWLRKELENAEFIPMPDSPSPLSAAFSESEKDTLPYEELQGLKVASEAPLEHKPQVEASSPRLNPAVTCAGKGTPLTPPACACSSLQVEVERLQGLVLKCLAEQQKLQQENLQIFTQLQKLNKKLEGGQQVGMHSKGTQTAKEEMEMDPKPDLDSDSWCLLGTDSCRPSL
# [11] = target: T4, Serine/threonine-protein kinase Nek9 (Homo sapiens); details: at 1 µM
# [12] = target: Serine/threonine-protein kinase PLK1 (Homo sapiens) (UniProt P53350); details: at 0.1 µM
# Serine/threonine-protein kinase PLK1 (Homo sapiens), sequence (P53350 whole entry): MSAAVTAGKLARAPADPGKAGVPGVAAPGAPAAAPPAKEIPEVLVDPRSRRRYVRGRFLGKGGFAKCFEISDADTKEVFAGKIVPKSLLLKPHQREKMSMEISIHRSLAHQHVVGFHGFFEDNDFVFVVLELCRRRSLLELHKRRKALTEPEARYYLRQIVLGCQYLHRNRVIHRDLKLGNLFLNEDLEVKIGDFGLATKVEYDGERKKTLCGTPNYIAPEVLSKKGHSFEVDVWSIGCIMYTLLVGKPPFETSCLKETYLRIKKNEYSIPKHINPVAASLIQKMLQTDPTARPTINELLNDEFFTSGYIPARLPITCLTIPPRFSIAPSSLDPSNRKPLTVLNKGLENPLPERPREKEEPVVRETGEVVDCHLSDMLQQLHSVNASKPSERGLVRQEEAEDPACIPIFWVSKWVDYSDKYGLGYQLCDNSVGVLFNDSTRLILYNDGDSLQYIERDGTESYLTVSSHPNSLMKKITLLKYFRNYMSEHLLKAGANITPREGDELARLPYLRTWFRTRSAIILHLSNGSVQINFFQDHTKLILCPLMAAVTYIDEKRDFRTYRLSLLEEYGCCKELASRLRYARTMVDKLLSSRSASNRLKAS
# [13] = target: Serine/threonine-protein kinase PLK1 (Homo sapiens) (UniProt P53350); details: at 1 µM
# [14] = system: T5, Receptor-type tyrosine-protein kinase FLT3 (Homo sapiens), P36888 [D835Y]; details: at 1 µM
# T5 sequence (whole entry): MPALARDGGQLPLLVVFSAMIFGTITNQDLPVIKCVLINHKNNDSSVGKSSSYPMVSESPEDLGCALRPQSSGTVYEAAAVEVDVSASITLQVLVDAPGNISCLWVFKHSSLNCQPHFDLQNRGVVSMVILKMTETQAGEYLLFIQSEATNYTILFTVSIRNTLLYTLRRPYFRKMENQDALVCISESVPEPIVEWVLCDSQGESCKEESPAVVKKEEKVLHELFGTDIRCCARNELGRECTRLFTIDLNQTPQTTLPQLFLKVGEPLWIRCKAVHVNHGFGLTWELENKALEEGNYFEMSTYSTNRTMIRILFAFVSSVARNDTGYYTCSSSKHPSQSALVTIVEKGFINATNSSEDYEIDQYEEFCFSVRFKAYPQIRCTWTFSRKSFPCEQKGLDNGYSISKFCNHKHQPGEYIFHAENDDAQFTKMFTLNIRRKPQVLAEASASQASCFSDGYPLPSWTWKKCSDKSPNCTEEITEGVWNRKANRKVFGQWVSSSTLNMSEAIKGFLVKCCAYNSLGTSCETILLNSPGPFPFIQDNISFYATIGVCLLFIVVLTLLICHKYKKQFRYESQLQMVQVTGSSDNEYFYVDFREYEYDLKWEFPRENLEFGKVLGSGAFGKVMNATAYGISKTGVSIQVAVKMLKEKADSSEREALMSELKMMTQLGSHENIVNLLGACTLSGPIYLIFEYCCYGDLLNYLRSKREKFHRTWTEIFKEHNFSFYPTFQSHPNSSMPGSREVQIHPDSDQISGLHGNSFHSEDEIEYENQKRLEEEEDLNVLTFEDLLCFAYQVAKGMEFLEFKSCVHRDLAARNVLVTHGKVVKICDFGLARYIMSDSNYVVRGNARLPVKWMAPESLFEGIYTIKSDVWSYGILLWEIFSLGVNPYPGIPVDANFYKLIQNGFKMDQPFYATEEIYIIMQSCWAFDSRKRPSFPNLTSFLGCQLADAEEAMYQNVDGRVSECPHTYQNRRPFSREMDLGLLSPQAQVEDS
# [15] = target: Vascular endothelial growth factor receptor 3 (Homo sapiens) (UniProt P35916); details: at 0.1 µM
# Vascular endothelial growth factor receptor 3 (Homo sapiens), sequence (P35916 whole entry): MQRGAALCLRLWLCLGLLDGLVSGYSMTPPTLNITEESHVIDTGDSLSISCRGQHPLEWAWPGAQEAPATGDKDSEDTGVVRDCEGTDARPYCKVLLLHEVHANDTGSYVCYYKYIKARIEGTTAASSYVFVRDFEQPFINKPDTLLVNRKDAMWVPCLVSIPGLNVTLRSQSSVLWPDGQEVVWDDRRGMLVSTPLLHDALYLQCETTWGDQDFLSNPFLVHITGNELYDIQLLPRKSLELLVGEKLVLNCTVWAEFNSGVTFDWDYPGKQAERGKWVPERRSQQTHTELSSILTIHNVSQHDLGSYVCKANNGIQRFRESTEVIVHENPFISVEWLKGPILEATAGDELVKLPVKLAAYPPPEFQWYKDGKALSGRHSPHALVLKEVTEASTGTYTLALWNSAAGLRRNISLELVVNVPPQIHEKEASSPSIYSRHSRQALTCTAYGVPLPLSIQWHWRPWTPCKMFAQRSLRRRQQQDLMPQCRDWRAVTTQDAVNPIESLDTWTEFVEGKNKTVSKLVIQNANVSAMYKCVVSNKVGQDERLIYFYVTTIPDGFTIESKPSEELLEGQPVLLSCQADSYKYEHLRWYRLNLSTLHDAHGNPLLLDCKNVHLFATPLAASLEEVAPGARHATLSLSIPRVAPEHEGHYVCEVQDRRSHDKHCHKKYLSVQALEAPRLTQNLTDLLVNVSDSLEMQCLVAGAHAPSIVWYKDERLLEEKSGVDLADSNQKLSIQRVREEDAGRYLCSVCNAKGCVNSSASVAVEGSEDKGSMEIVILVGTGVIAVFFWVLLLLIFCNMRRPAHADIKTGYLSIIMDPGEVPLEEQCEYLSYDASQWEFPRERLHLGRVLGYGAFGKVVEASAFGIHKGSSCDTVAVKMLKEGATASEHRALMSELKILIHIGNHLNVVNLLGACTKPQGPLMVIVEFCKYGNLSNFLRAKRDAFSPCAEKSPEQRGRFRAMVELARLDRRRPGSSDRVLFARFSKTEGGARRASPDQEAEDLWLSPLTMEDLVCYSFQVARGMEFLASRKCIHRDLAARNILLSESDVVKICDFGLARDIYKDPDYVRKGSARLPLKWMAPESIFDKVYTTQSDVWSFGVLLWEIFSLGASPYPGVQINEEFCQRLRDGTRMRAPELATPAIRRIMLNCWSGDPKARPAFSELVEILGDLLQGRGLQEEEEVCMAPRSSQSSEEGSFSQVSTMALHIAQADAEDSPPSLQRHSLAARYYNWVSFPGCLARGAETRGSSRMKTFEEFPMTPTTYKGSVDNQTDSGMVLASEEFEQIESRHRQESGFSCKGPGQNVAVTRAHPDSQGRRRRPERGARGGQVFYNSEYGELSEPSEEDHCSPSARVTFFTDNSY
# [16] = target: Vascular endothelial growth factor receptor 3 (Homo sapiens) (UniProt P35916); details: at 1 µM
# [17] = target: Macrophage colony-stimulating factor 1 receptor (Homo sapiens) (UniProt P07333); details: at 0.1 µM
# Macrophage colony-stimulating factor 1 receptor (Homo sapiens), sequence (P07333 whole entry): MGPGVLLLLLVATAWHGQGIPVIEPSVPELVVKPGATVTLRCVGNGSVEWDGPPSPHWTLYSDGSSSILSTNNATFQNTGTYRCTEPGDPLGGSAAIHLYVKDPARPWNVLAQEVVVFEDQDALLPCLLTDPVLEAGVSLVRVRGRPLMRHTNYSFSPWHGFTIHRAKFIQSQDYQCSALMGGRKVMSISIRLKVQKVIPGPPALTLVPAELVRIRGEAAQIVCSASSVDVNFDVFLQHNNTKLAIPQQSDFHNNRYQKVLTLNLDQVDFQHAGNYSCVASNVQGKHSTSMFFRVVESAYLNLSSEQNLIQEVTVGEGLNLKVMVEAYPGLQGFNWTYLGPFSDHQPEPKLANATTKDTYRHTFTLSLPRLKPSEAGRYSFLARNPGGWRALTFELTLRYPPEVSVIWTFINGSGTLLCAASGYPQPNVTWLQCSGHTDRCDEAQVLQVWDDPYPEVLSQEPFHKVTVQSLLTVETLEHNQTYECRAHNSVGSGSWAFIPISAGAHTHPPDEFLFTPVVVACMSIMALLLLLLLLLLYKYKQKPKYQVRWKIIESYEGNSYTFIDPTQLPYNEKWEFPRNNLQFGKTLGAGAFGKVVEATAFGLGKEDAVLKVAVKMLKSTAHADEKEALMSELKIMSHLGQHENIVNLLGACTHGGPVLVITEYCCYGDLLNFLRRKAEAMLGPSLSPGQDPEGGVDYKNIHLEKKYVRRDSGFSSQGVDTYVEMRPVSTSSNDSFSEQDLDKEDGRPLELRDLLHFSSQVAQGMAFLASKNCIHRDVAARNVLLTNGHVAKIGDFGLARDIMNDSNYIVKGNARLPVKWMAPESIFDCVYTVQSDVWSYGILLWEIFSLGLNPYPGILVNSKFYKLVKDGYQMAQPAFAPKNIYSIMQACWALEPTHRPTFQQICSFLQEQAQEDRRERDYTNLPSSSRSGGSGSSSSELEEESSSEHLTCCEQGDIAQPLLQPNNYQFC
# [18] = target: Macrophage colony-stimulating factor 1 receptor (Homo sapiens) (UniProt P07333); details: at 1 µM
# [19] = target: Tyrosine-protein kinase Fyn (Homo sapiens) (UniProt P06241); details: at 0.1 µM
# Tyrosine-protein kinase Fyn (Homo sapiens), sequence (P06241 2-537 limits assumed): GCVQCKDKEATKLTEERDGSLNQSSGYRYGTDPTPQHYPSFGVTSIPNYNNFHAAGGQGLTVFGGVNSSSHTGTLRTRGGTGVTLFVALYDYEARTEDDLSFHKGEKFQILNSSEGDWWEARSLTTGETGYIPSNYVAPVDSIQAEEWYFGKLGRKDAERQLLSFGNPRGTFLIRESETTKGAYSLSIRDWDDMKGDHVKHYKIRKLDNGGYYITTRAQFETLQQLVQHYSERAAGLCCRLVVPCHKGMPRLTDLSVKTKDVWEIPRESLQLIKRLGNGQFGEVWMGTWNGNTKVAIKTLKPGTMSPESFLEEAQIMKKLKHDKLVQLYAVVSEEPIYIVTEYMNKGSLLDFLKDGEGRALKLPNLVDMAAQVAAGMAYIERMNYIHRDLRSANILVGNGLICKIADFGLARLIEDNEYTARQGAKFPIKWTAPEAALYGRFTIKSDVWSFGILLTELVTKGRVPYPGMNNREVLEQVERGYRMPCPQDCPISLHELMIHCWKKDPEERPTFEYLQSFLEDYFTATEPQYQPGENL
# [20] = target: T6, Dual specificity protein kinase TTK (Homo sapiens) (UniProt P33981); details: at 0.1 µM
# T6 sequence (whole entry): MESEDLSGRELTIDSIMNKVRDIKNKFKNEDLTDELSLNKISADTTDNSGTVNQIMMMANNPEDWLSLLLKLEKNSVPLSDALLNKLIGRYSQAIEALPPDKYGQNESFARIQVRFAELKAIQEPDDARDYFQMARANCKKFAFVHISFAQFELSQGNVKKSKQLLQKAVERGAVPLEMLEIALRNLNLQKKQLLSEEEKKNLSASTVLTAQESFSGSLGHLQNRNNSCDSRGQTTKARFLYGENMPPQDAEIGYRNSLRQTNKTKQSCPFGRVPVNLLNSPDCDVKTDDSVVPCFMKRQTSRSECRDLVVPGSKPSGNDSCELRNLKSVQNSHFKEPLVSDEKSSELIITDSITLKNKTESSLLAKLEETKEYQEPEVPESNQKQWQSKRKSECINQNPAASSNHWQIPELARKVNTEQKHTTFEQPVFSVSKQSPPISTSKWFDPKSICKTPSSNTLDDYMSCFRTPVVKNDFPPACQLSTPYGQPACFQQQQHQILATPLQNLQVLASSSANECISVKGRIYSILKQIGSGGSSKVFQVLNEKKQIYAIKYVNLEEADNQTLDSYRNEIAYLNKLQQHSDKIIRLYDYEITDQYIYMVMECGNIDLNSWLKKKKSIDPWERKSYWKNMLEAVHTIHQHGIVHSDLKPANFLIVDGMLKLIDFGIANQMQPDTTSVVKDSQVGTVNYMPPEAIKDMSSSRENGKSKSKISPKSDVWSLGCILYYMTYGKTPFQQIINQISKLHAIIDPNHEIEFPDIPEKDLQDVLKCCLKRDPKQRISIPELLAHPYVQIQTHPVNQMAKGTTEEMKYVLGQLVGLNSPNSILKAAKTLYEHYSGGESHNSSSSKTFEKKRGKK
Compound,inhibition [1],inhibition [2],inhibition [3],inhibition [4],inhibition [5],inhibition [6],inhibition [7],inhibition [8],inhibition [9],inhibition [10],inhibition [11],inhibition [12],inhibition [13],inhibition [14],inhibition [15],inhibition [16],inhibition [17],inhibition [18],inhibition [19],inhibition [20]
CCS(=O)(=O)c1ccc(OC)c(Nc2ncc(-c3ccccc3Cl)o2)c1,2.16%,0.72%,4.41%,0.42%,0.79%,1.4%,-2.46%,-0.08%,2.67%,4.12%,6.89%,0.86%,3.51%,17.4%,7.55%,29.9%,9.53%,40.3%,2.29%,
C[C@@H](Oc1cc(-n2cnc3ccc(OCC4CCN(C)CC4)cc32)sc1C(N)=O)c1ccccc1Cl,7.27%,17.6%,54.1%,22.1%,64.9%,0.14%,0.47%,4.32%,9.78%,77.4%,89.7%,,,11.7%,5.35%,23.9%,4.53%,17.9%,4.31%,93.6%

# — ChEMBL document CHEMBL1961873, “Compounds: GSK PKIS; Assays: Nanosyn kinase panel” (2012)
